SARS PLpro yeast – inhibitors of SARS-CoV papain-like protease in yeast. S. cerevisiae expressing SARS-CoV PLpro, growth rescue. Potency, µM (doses to about 32.9 µM), without a hit: top-dose activity, positive = growth rescue, actives largely listed as activators. actives 0.19% (n = 330,000). AID 485353; calls by dose curve; also: potency is read from the fitted curve at half-maximal effect; 0% is about no effect; nearly all actives have a fitted effect of over 55% in size
CHX counter – counter-screen for Shiga toxin inhibitors: cycloheximide protein synthesis inhibition; cell reporter, cycloheximide protein synthesis inhibition counterscreen; max response, %; actives 12% (n = 300,000); AID 2314; in the data active = max response mostly above about 13%, no sharp cut-off; inactive = mostly below about 14%; also: read at 38.3 µM for the half of the compounds with a filed dose; 0% is about no effect
Pf growth 48h – P. falciparum growth inhibition at 48 hours (one generation); P. falciparum luciferase growth in erythrocytes, 48 h; Potency, µM (doses to about 28.7 µM), for inactives: at the top dose activity change, negative = inhibition, most hits filed as inhibitors; actives 5.9% (n = 310,000); AID 504832; also: potency is read from the fitted curve at half-maximal effect; % is scaled to controls: 0 for no effect and ±100 for the full control effect
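Luciferase-expressing parasites in RBCs, 2% Hct / 0.1% parasitemia final; RPMI 1640 + 0.5% Albumax; 37 C, 5% CO2, one generation; luminescence read-out, lower signal = inhibition.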
Shiga toxin inh – Shiga toxin inhibition; Vero cells, Shiga toxin protein synthesis inhibition reporter; inhibition, % at 38.7 µM; actives 9.2% (n = 290,000); in the data active = inhibition mostly above about 28%, no sharp cut-off; inactive = mostly below about 43%; also: 0% is about no effect
Pf growth 96h – P. falciparum growth inhibition at 96 hours | P. falciparum luciferase reporter growth, 96 h | Potency, µM (highest dose often 28.7 µM), for the others: at the top dose activity change, negative = inhibition, actives largely listed as inhibitors | actives 6.9% (n = 320,000); also: potency is read from the fitted curve at half-maximal effect; % is scaled to controls: 0 for no effect and ±100 for the full control effect
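Two parasite generations (96 h, 37 C, 5% CO2) of compound exposure in infected erythrocytes (0.05% parasitemia, 2% hematocrit). Luciferase-reporter P. falciparum; decreased luminescence indicates inhibited growth, aimed at apicoplast-acting delayed death.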
NS1 inh – influenza NS1 inhibition; Potency, µM (highest dose often 46.1 µM), inactives show top-dose activity, positive = more growth; actives 0.4% (n = 270,000); calls by dose curve; also: potency is read from the fitted curve at half-maximal effect; actives are rising curves; nearly all actives have a fitted effect of over 50% in size
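Read-out: OD600 growth recovery of NS1-expressing budding yeast. Cells grown overnight at 30C in -URA glucose medium, washed, resuspended and diluted 1:100 in 2% galactose assay medium, pH 6.0. Same strain lacking NS1 served as positive control.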
* marks the source's active call; other numbers are inactive results; ? = inconclusive; . = not tested or not shown; [ ] = dose if it differs, or a comment. This is a sample that favours compounds with a hit; in the whole collection about 21% have one here. Unless noted, calls follow the shape of the dose curve; as a rule, active = well fitted inhibition curve with a large enough effect; inconclusive = small, poorly fitted or top-dose-only effect, or another doubt; inactive = no such curve, though single readings can be large or run the other way.

SMILES | SARS PLpro yeast | CHX counter | Pf growth 48h | Shiga toxin inh | Pf growth 96h | NS1 inh
CCc1cc2c3c(c1)C1(C(=O)N3C(C)(C)CC2C)C(C#N)=C(N)N2C(=C1C#N)Nc1ccccc12 (stereo not given) | -13% | -2 | 9.3µM* | -7 | -10% | 23%
CN(C(=O)CSc1nnc(-c2ccco2)o1)C1CCCCC1 | 0% | 13 | 70% | 59 | 120% | -1%
CCn1c(Cc2ccc(OC)cc2)nnc1SCC(=O)Nc1cccc(C(=O)OC)c1 | -4% | 10 | ? | 12 | . | -7%
CC(C)C(=O)NNC(=O)c1csc(-c2cccs2)n1 | 2% | 3 | 0% | 15 | -10% | 4%
Cc1cc(C)nc(SCc2nnc(SCC(=O)N3CCCc4ccccc43)n2C)n1 | 1% | 1 | ? | -4 | 123% | -5%
CCc1ccccc1NC(=S)N=Nc1c(O)n(C)c2ccc(S(=O)(=O)N3CCOCC3)cc12 | -1% | -5 | 3.3µM* | -8 | 1.9µM* | ?
CCCCNc1cnn(-c2ccccc2)c(=O)c1Cl | 1% | 33* | 48% | 75* | ? | .
CCOC(=O)C1=C(Nc2ccc(Cl)cc2)OCC1=O | -1% | 0 | 12µM* | -2 | 2.6µM* | -6%
CCN(N=O)[C@@H](Cc1ccccc1)CN(N=O)[C@@H](Cc1ccccc1)CN(C)N=O | -1% | 1 | -81% | -3 | 0% | -2%
c1ccc(-c2nnc3sc(-c4csc5c4CCCC5)nn23)cc1 | -22% | 13* | 10µM* | -35 | 23% | -31%
COc1ccc(-c2c(C)nn3c(NC4CCCC4)cc(C)nc23)cc1OC | -4% | 0 | ? | -9 | ? | -13%
CCC1CCC2(CC1)NC(=O)N(CC(=O)N1CCc3ccccc31)C2=O (stereo not given) | -1% | . | . | . | . | .
CN(C)c1ccc(C(=O)OCC(=O)Nc2ccc(N3CCOCC3)cc2)cc1 | 1% | -1 | ? | 28 | 14% | 3%
O=[N+]([O-])c1ccc(-c2cnc[nH]2)cc1 | 0% | 26* | 109% | 53* | 96% | -7%
C/C(=N/OC(=O)C1CC1)c1cc(-c2ccc(Cl)cc2)no1 | 0% | 18* | 325% | 29 | 203% | -2%
COC(=O)c1ccc(CSc2nc3ccccc3[nH]2)o1 | -9% | 11* | 35% | 10 | 66% | -13%
COc1cc(C(CCN2CCCCC2)c2c(OC)cc(OC)c3c(C)cc(=O)oc23)cc(OC)c1OC (stereo not given) | -3% | -5 | 8.3µM* | 4 | 9.3µM* | -4%
COc1ccccc1N1CCN(C(=O)c2sc3ncnc(N4CCN(c5ccccn5)CC4)c3c2C)CC1 | 1% | -2 | 12µM* | -1 | 2% | -51%
CCCn1c(N)c(C(=O)CN2CCN(S(=O)(=O)c3cccc(Cl)c3)CC2)c(=O)[nH]c1=O | 16% | . | . | . | . | .
COc1ccccc1OCCNC(=O)C1CC(=O)N(c2cccc(SC)c2)C1 (stereo not given) | 2% | . | -9% | . | 18% | .
O=C(CCl)Nc1cccn2ncnc12 | ? | 6 | 10µM* | -14 | . | 7%
CN1/C(=C\C(=O)Nc2ccc(F)cc2)C(C)(C)c2ccccc21 | -75% | 1 | 5.2µM* | 33 | ? | -24%
COc1ccc(-c2csc3ncnc(N4CCN(S(=O)(=O)c5cccc(C(F)(F)F)c5)CC4)c23)cc1 | -6% | . | 10µM* | . | 1% | .
COCCn1c(=NC(=O)c2nc3ccccc3s2)sc2cc(S(C)(=O)=O)ccc21 | 2% | -6 | 6% | -5 | ? | -9%
O=C(CN(C(=O)c1csnn1)c1cccc2c1CCCC2)NCc1ccccc1 | -4% | 9 | -16% | -10 | 1% | 6%
SMILES | SARS PLpro yeast | CHX counter | Pf growth 48h | Shiga toxin inh | Pf growth 96h | NS1 inh
O=C(NC(=S)Nc1cnc2ccccc2c1)c1ccccc1 | -3% | 47* | 112% | 63* | 48% | -5%
COc1ccc(NC(=O)c2n[nH]c(=O)c3ccccc23)cc1S(=O)(=O)N1CCCCC1 | -8% | -2 | ? | -8 | ? | 14%
COC(=O)Nc1nc2ccc(Br)cc2s1 | 1% | 16 | 32% | 26 | 33% | 1%
COc1cc(/C=C/C(=O)OCC(=O)Nc2ccc([N+](=O)[O-])cc2)ccc1O | -1% | -2 | ? | 3 | ? | 5%
N#Cc1c(NC(=O)COC(=O)c2nccnc2N)sc2c1CCCC2 | -6% | . | 7% | . | 39% | .
CCN(Cc1nc(-c2ccc(OC)c(OC)c2)no1)C(=O)c1ccoc1C | -4% | -5 | -2% | -12 | -1% | -7%
COc1ccc(-c2csc(N3CCSCC3)n2)cc1 | -4% | 56* | 104% | 95* | 184% | 13%
CCCCOc1ccc(/C=C/C(=O)N(CC)CC(=O)Nc2ccc3c(c2)OCCO3)cc1OC | 4% | . | ? | . | ? | .
CCOC(=O)C1CCN(Cc2ccc(OC)c(OCc3ccccc3)c2)CC1 | -3% | -1 | 30% | -7 | 12µM* | -4%
COc1ccc(-n2nc3cc(C)c(N)cc3n2)cc1Cl | 10% | 40* | 121% | 39* | 5% | 29%
Cc1ccc(C(=O)CSc2ncn[nH]2)cc1 | -10% | 20* | 69% | 52 | ? | -6%
O=S(=O)(Nc1ccc(-c2cn3cccnc3n2)cc1)c1ccccc1 | 2% | 4 | ? | 10 | -24% | 3%
CN(C)c1ccnc(Nc2ccccc2)c1C#N | 0% | -1 | 18% | -6 | 30% | 6%
O=[N+]([O-])c1ccc2nc(-c3ccncc3)[nH]c2c1 | 0% | 32* | 2.1µM* | 30 | 5.2µM* | 1%
Cc1c(-c2cccs2)[n+](=O)c2c(n1[O-])CCCC2 | -22% | -1 | -9% | -1 | -6% | 2%
CC(Sc1cccc[n+]1[O-])C(=O)Nc1cccc([N+](=O)[O-])c1 (stereo not given) | 1% | 16* | 13% | 19 | 20% | .
Fc1ccccc1CSCc1nc2ccccc2[nH]1 | -2% | 25* | 48% | 101* | ? | -2%
CCOC(=O)c1cnc2cc(-c3ccc(Br)cc3)nn2c1C | 4% | 22* | 46% | 85 | 13µM* | -3%
Cc1ccc(-c2nc3cnccn3c2Nc2ccc3c(c2)OCO3)o1 | -2% | -3 | ? | 12 | ? | -38%
C=C1/C=C(\C)C(C)(O)CC(O)CC(=O)C(O)C(O)C(C)CC(C)OC(=O)/C(C)=C/CC/C=C/C(OC)C(O)CC(C)C1 (stereo not given) | 0% | . | . | . | . | .
Clc1cccc(CN2CCN(Cc3ccco3)CC2)c1 | 0% | 8 | 5% | -1 | 16% | 1%
CC(=O)Nc1ccc(-c2cn3c(n2)SCC3)cc1 | 2% | 32* | 81% | 28 | 84% | 2%
CCn1c(COc2ccc3c(c2)CCCC3)nnc1SCC(=O)Nc1ccc(C(=O)OC)cc1 | 9% | -2 | -19% | -11 | 9.3µM* | -2%
O=C(NCCC1CCCCN1S(=O)(=O)c1cccs1)C(=O)Nc1cccc(F)c1 (stereo not given) | 1% | . | ? | . | 8% | .
